Data: PubChem BioAssay AID1159580 (chemical genetic matrix, 2015)
Hit rate of the full screen: of about 5,500 compounds, about 2,000 (36%) were called active. Roughly 18% stayed inconclusive and do not appear here. No stated cut-off is given here; in the data, active means normalized growth mostly below about 0.91 (no sharp cut-off); inconclusive means no clear call, values can overlap the other calls; inactive means mostly above about 0.92. Some of the results follow.

Assay: chemical genetic growth profiling, strain panel (AID 1159580);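 further: tested at 20 µM; growth read once vehicle control cultures reached saturation at 30 °C; 1 = growth at the plate median or of vehicle wells; lower values mean less growth of the strain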
Conditions: S. cerevisiae deletion strains, growth OD

Measured: normalized growth

COC(=O)c1cc(I)c(OC(C)=O)c(I)c1
active: locus YLR113W, strain HOG1, active compounds read low 0.745
inactive: locus YAR019C, strain CDC15, active compounds read low 0.952 | locus YBL105C, strain PKC1, active compounds read low 0.958 | locus YBR135W, strain CKS1, active compounds read low 0.944 | locus YBR136W, strain MEC1, active compounds read low 0.958 | locus YBR160W, strain CDC28, active compounds read low 0.959 | locus YDL017W, strain CDC7, active compounds read low 0.961 | locus YDL028C, strain MPS1, active compounds read low 0.961 | locus YDL101C, strain DUN1, active compounds read low 0.935 | locus YDL108W, strain KIN28, active compounds read low 0.955 | locus YDL132W, strain cdc53, active compounds read low 0.939 | locus YDL214C, strain PRR2, active compounds read low 0.929 | locus YDR052C, strain DBF4, active compounds read low 0.967 | locus YDR054C, strain cdc34, active compounds read low 0.939 | locus YDR226W, strain ADK1, active compounds read low 0.951 | locus YDR477W, strain SNF1, active compounds read low 0.955 | locus YER123W, strain YCK3, active compounds read low 0.905 | locus YER133W, strain GLC7, active compounds read low 0.945 | locus YFL009W, strain cdc4, active compounds read low 0.952 | locus YFL029C, strain CAK1, active compounds read low 0.947 | locus YFR003C, strain YPI1, active compounds read low 0.956 | locus YFR019W, strain FAB1, active compounds read low 0.94 | locus YFR028C, strain CDC14, active compounds read low 0.95 | locus YGR040W, strain KSS1, active compounds read low 0.953 | locus YGR052W, strain FMP48, active compounds read low 0.967 | locus YGR092W, strain DBF2, active compounds read low 0.9 | locus YHR030C, strain SLT2, active compounds read low 0.916 | locus YHR079C, strain IRE1, active compounds read low 0.973 | locus YHR082C, strain KSP1, active compounds read low 0.98 | locus YHR205W, strain SCH9, active compounds read low 0.864 | locus YIL147C, strain SLN1, active compounds read low 0.966 | locus YJL095W, strain BCK1, active compounds read low 0.934 | locus YJL128C, strain PBS2, active compounds read low 0.856 | locus YJL157C, strain FAR1, active compounds read low 0.945 | locus YJR016C, strain ILV3, active compounds read low 0.959 | locus YJR066W, strain TOR1 (second series), active compounds read low 0.943 | locus YJR066W, strain TOR1, active compounds read low 1.01 | locus YKL048C, strain ELM1, active compounds read low 0.913 | locus YKL067W, strain YNK1, active compounds read low 0.91 | locus YKL101W, strain HSL1, active compounds read low 0.902 | locus YKL193C, strain SDS22, active compounds read low 0.942 | locus YKL203C, strain TOR2, active compounds read low 1.02 | locus YLR133W, strain CKI1, active compounds read low 0.949 | locus YLR403W, strain SFP1, active compounds read low 0.935 | locus YML070W, strain DAK1, active compounds read low 0.897 | locus YMR001C, strain CDC5, active compounds read low 0.947 | locus YMR205C, strain PFK2 (second series), active compounds read low 0.925 | locus YMR277W, strain FCP1, active compounds read low 0.948 | locus YNL006W, strain LST8, active compounds read low 0.951 | locus YNL020C, strain ARK1, active compounds read low 0.939 | locus YNL161W, strain CBK1, active compounds read low 0.961 | locus YNL183C, strain NPR1, active compounds read low 0.958 | locus YNL207W, strain RIO2, active compounds read low 0.957 | locus YNL222W, strain SSU72, active compounds read low 0.94 | locus YNL307C, strain MCK1 (second series), active compounds read low 0.918 | locus YOL078W, strain AVO1, active compounds read low 0.952 | locus YOL136C, strain PFK27, active compounds read low 0.926 | locus YOR061W, strain CKA2, active compounds read low 0.937 | locus YOR119C, strain RIO1, active compounds read low 0.991 | locus YOR231W, strain MKK1, active compounds read low 0.942 | locus YOR329C, strain SCD5, active compounds read low 0.963 | locus YPL031C, strain PHO85, active compounds read low 0.949 | locus YPL153C, strain RAD53, active compounds read low 0.936 | locus YPL204W, strain HRR25, active compounds read low 0.946 | locus YPL209C, strain IPL1, active compounds read low 0.95 | locus YPL256C, strain CLN2, active compounds read low 0.898 | locus YPR025C, strain CCL1, active compounds read low 0.953 | locus YPR106W, strain ISR1, active compounds read low 0.92 | locus YPR111W, strain DBF20, active compounds read low 0.926 | strain NNK1, active compounds read low 0.921 | strain TSCII, active compounds read low 0.948
